Laboratory results taken from PubChem BioAssay AID743060 (The Scripps Research Institute Molecular Screening Center, 2013).
Where “and” joins values, the source holds several entries; their conditions need not be identical. Equal entries are not always repeated.

Experiment: T. brucei methionyl-tRNA synthetase enzyme inhibition – biochemical, radioactivity, round 1, late-stage follow-up (AID 743060)
Conditions: purified enzyme, radiolabel aminoacylation, scintillation, 2 h; at 1 µM; stronger effect = higher value

Compound	inhibition
CC(=O)c1c[nH]c(C(=O)NCc2cccc(C(F)(F)F)c2)c1	44.6%
CC(C)OCCCN1CC(=O)N2C(c3cccc([N+](=O)[O-])c3)c3[nH]c4ccccc4c3C[C@H]2C1=O (some centres undefined)	50%
Cc1ccc(NC(=O)CN(C)C(=O)CCSc2ccc(F)cc2)cc1	-1.05%
O=C(NCc1nc2ccccc2[nH]1)C1=C[C@H](c2csc3ccccc23)C[C@H](OCCCCO)O1	71.1%
CCN(CCc1nc2ccc(C)cc2[nH]1)C(=O)c1ccc2ncccc2c1	-4.55%
O=C(N/C(=C\c1cccnc1)c1nc2ccccc2[nH]1)c1cccc(Br)c1	14.4%
Cc1cccc2[nH]c(C3CCCN(C(=O)c4cccc5cccnc45)C3)nc12 (centres undefined)	-3.03%
O=C(C(=O)N1CCOCC1)c1cn(CC(=O)N2CCCc3ccccc32)c2ccccc12	-6%
CN(CC(=O)Nc1ccc(Cl)cc1)C(=O)c1ccc(-n2cncn2)c([N+](=O)[O-])c1	38%
CC(C)c1nc2ccc(C(=O)N(C)CCc3nc4ccc(F)cc4[nH]3)cc2o1	-1.99%
O=C(NNC(=O)c1cc(-c2ccc(Cl)c(Cl)c2)nc2ccccc12)Nc1ccccc1	59.7%
COc1ccc(CCN(C(=S)Nc2ccccc2)C2CC(=O)N(c3ccc(Cl)cc3)C2=O)cc1 (centres undefined)	92.7%
O=C(Cn1cc(C(=O)C(=O)N2CCOCC2)c2ccccc21)Nc1cccc(C(F)(F)F)c1	87.5%
O=C(NCc1nc2ccccc2[nH]1)C1=C[C@@H](c2csc3ccccc23)C[C@@H](OCCCCO)O1	20.6%
O=C(NCc1nc2ccccc2[nH]1)C1=C[C@H](c2ccccc2)C[C@H](OCc2ccc(CO)cc2)O1	7.32%
O=C(Cn1cc(C(=O)c2ccccc2)c2ccccc21)Nc1cccc(C(F)(F)F)c1	22%
COc1ccc(OCC(O)CNC(=O)Nc2ccc(Cl)cc2)cc1 (centres undefined)	28.9%

Compound	inhibition
COCCc1nc2ccc(C(=O)NCCc3nc4ccc(OC)cc4[nH]3)cc2o1	-1.44%
CC(=O)c1ccc(N2CCN(C(=O)CCCn3c(=O)[nH]c4ccc(Br)cc4c3=O)CC2)cc1	68.1%
Cc1ccc2[nH]c3nc(SCC(=O)Nc4ccc(C(F)(F)F)cc4)nnc3c2c1	21.3%
Cc1cccc(NC(=O)C2CC(=O)n3c(nc4ccccc43)N2)c1 (centres undefined)	3%
CC(=O)N(CCc1ccccc1)C1CC(=O)N(c2ccc(Br)cc2)C1=O (centres undefined)	-12.2%
COc1ccccc1NS(=O)(=O)c1cccc(NC(=O)Nc2ccccc2)c1	57%
CC(C)(C)[C@@H]1C=C(C(=O)NCc2nc3ccccc3[nH]2)O[C@H](OCc2ccc(CO)cc2)C1	30.8%
Cc1cccc2[nH]c(CCN(C)C(=O)c3cccc(C4CCNC4)c3)nc12 (centres undefined)	-7.8%
O=C1CC(SCc2nc3ccccc3[nH]2)C(=O)N1c1cccc(Cl)c1 (centres undefined)	19.7%
COc1cccc(NC(=O)C2CC(=O)n3c(nc4ccccc43)N2)c1 (centres undefined)	5.53%
COc1ccc(CNC(=O)CSc2nnc3c(n2)[nH]c2ccc(F)cc23)cc1	47.5%
CCN(CC)C(=O)C(=O)c1cn(CC(=O)Nc2cccc(C(F)(F)F)c2)c2ccccc12	95.4%
O=C(NCc1nc2ccccc2[nH]1)C1=C[C@@H](C2CC2)C[C@@H](OCc2ccc(CO)cc2)O1	52.8%
O=C(NCc1nc2ccccc2[nH]1)C1=C[C@H](C2CC2)C[C@H](OCc2ccc(CO)cc2)O1	-3.3%
COc1ccc(NC(=O)CSc2nnc3c4cc(C)ccc4n(C)c3n2)cc1	-3.06%
O=C(Nc1ccc(F)c(Cl)c1)C1CC(=O)n2c(nc3ccccc32)N1 (centres undefined)	44.9% and 55.3%
COc1ccccc1-n1c(SCC(=O)Nc2ccc(Cl)cc2)nc(O)c(Cc2ccccc2)c1=O	2.04%
